Compound activity as filed in PubChem BioAssay.
Luciferase inh: Firefly luciferase inhibition profiling of diverse chemical library using quantitative high-throughput screening; purified P. pyralis luciferase, luminescence, biochemical; Potency, µM (titrated, usually from 115 µM), actives largely listed as inhibitors; 2.5% of 76,000 active; AID 1347043, 2019; further: nearly all actives have a fitted effect of over 65% in size
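Luminescence read by CCD imaging after purified firefly luciferase (10nM final) was added to substrate buffer holding 10uM D-luciferin and 10uM ATP, pH 7.5, pre-dosed with compound.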
HEK293 tox: Cytotoxic Profiling in HEK 293 Cell Line of Diverse Libraries Using Quantitative High-Throughput Screening; HEK 293 viability, ATP luminescence (CellTiter-Glo), 48-72 h; Potency, µM (highest dose often 115 µM), without a hit: at the highest dose activity change, negative = cytotoxicity, most hits filed as inhibitors; 6.6% of 94,000 active; further: nearly all actives have a fitted effect of over 60% in size
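Viability of HEK 293 cells, plated at 250 cells/well, was judged by cellular ATP after compound treatment for 48 or 72 hr. Luminescence was imaged 10 min after CellTiter-Glo addition at room temperature.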
GPT2 inhibitor: Primary qHTS assay for inhibitors of Glutamate pyruvate transaminase 2 (GPT2). Alanine aminotransferase 2 (Homo sapiens), Q8TD30. Recombinant GPT2, coupled pyruvate oxidase/HRP Amplex Red fluorescence. Potency, µM (top dose mostly 57.7 µM), for inactives: at the highest dose activity change, negative = inhibition, most hits filed as inhibitors. 0.25% of 100,000 active; further: nearly all actives have a fitted effect of over 60% in size
Target sequence (Q8TD30 whole entry, looked up): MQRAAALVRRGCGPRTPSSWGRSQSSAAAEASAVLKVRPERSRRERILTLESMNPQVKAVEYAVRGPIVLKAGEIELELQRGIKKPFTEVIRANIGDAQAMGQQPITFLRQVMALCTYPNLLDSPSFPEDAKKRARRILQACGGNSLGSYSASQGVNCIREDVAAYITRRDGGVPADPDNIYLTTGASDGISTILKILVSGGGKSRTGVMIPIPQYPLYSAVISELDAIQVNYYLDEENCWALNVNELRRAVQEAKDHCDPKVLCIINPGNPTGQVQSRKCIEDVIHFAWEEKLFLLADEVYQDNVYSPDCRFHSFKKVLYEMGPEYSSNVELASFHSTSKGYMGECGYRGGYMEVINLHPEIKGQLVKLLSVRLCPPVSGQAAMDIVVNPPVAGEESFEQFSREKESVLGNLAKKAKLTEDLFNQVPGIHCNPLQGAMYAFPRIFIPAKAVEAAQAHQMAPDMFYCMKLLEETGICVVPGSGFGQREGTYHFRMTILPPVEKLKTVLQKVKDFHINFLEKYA
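GPT2 10ng/uL, a-KG 250uM, L-Ala 2mM, HEPES pH7.5 + 0.0001% Tween; 30 min RT. Then Amplex mix (PO/HRP/ThPP), 30 min RT dark, fluorescence. AOA 50uM used as positive control.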
3T3 cytotox: Cytotoxic Profiling in NIH 3T3 Cell Line of Diverse Libraries Using Quantitative High-Throughput Screening | 4.3% of 94,000 active | Potency, µM (titrated, usually from 96.7 µM), without a hit: at the top dose activity change, negative = cytotoxicity, usual class: inhibitors | NIH 3T3 viability, CellTiter-Glo ATP luminescence, 48-72 h; further: nearly all actives have a fitted effect of over 55% in size
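Mouse fibroblast NIH 3T3 cells, 400 per well, received compound via pintool and were incubated for 48 or 72 hr prior to CellTiter-Glo ATP luminescence measurement.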
NPR1 antag: Natriuretic polypeptide receptor (hNpr1) antagonism - Primary qHTS. Atrial natriuretic peptide receptor 1 (Homo sapiens), P16066. HEK293 hNpr1 GloSensor cGMP, ANP-stimulated luminescence. Potency, µM (doses to about 46.3 µM), inactives show at the highest dose activity change, negative = inhibition, hits mostly inhibitors. 1.6% of 76,000 active. AID 1347048, 2019; calls by dose curve; further: nearly all actives have a fitted effect of over 60% in size
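Compound pre-incubated 30 min at room temperature on GloSensor-loaded HEK293 cells stably carrying hNpr1 and the pGS-40F cGMP biosensor. Stimulation uses hNppA at 0.1 nM final; luminescence is taken at baseline and 20 min post-agonist.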
Active calls of the source: *; i = inactive; ? = inconclusive; . = not tested or not shown; [ ] = dose if it differs, or a comment. Shown are actives, neighbours in structure and some others; about 10% of the full set was active somewhere. Unless noted, the call rests on the fitted dose curve; in most records, active means well fitted curve in the direction sought with a large enough effect; inconclusive means small, poorly fitted or top-dose-only effect, or another doubt; inactive means no such curve, though single readings can be large; an effect the other way counts as inactive or inconclusive. On the % scale 0 is the no-effect control and ±100 the full control effect; potency means the concentration at half of the fitted maximal effect.

SMILES | Luciferase inh | HEK293 tox | GPT2 inhibitor | 3T3 cytotox | NPR1 antag
O=C(NCc1ccccc1Cl)C1CCN(c2nccc(Nc3ccccc3F)n2)CC1 | . | ? | -20% | 40µM* | .
Cc1cc(C)cc(CN2CCCCC23Cc2ccccc2CNC3=O)c1 (centres undefined) | . | ? | i | ? | .
CCCc1cc(N2CCC(NCc3cc(F)c(F)c(F)c3)CC2)nc(C)n1 | i | 50µM* | 4% | ? | 8%
COc1ccc(CN2CCC3(C2)C(=NC2CCCC2)NC(=O)N3c2cccnc2)cc1 (centres undefined) | . | -9% | i | ? | .
COc1ccccc1-c1cccc(CN2CCCC(C(=O)NCc3cccnc3)C2)c1 (centres undefined) | . | ? | i | 35µM* | .
O=C(NCCC1=CCCCC1)c1cc2n(n1)CC(c1ccc3c(c1)OCO3)OC2 (centres undefined) | i | 71µM* | i | ? | ?
COc1ccc(Nc2ccnc(N3CCCC(C(=O)NCc4cccc(OC)c4)C3)n2)cc1 (centres undefined) | . | 25µM* | i | 35µM* | .
CC1=C[C@@H](CNC(=O)c2ccco2)[C@H](C(C)C)C[C@H]1CC(=O)N(C)Cc1ccccc1 | i | ? | i | 100µM* | 1%[70.6 µM]
CC(=O)Nc1ccc(CN2CC3CCC(C2)N3c2ccc(C(F)(F)F)cc2)cc1 | i | 22µM* | 2% | ? | ?
Cc1ccccc1-c1cc(C(=O)NCCc2cnc[nH]2)c2c(c1)N(C)CCO2 | i | ? | i | 100µM* | -3%[70.6 µM]
CCOC(=O)[C@H]1[C@@H](O)C(=O)N(C(C)C)C12CCN(C(=O)c1ccc(NC(C)=O)cc1)CC2 | . | -8% | . | ? | .
O=Cc1ccc(-c2cccc(O)c2)cc1 | . | ? | -5%[88.5 µM] | ? | .
O=C(NCC(=O)N1CCN(Cc2ccccc2)CC1)c1cccc(-c2ccsc2)c1 | . | ? | i | ? | .
COc1ccc(NC(=O)C2CCN(C(=O)c3ncn4c3COC(c3ccc(OC)cc3)C4)CC2)cc1 (centres undefined) | i | -14% | 1% | -21% | -8%
O=C(c1ccc2nc(-c3ccccn3)oc2c1)N1CCCCC1 | . | 28µM* | -27%[88.5 µM] | 20µM* | .
Cc1ccc(NC(=O)Cn2c(N3CCC(C)CC3)nc(C)cc2=O)c(C)c1 | i | ? | i | ? | -2%
COC(=O)[C@@H]1Cc2c([nH]c3ccccc23)[C@H]2C[C@@H](NCCN(C)C)C[C@@H](c3ccc(F)cc3)N21 | i | 20µM* | -17% | 14µM* | 0%
COc1cccc(CN2CCC3(CC2)NCCc2c3[nH]c3ccccc23)c1 | i | 32µM* | -6% | 35µM* | -15%
Cc1noc(C)c1CN1CCc2nc(C(=O)NCc3ccccc3)oc2CC1 | i | ? | -8%[88.5 µM] | -34%[138 µM] | -14%[70.6 µM]
Cc1ccc(-n2nc(C)c([C@@H]3C=C[C@@H](NCc4ccc(N(C)C)cc4)C3)c2C)cc1Cl | 25µM* | 8.9µM* | -4%[88.5 µM] | 7.9µM* | ?
Cc1nc(CNC(=O)c2ccc3oc(-c4cccc(F)c4)nc3c2)cs1 | 32µM* | ? | -37% | -1% | 2%
COCCN1C(=O)CS(=O)C12CCN(C(=O)c1cccc3[nH]ccc13)CC2 (centres undefined) | i | ? | i | 1% | -6%
O=C(CCCc1ccccc1)N1CCC2(CC1)CC(Cc1nc(C3CC3)no1)CCO2 (centres undefined) | . | ? | -3% | ? | .
CC(C)CNc1ccc2c(n1)C(C)(C(=O)NC1CCN(C)CC1)CN(Cc1ccccc1)C2 (centres undefined) | i | ? | -6% | 32µM* | 4%
Cc1cc(C)cc(-c2ccc(CN3CCCC(N[S+](C)(=O)[O-])C3)cc2)c1 (centres undefined) | . | 40µM* | ? | ? | .
O=C(CCC1CCN(C(=O)c2ccccn2)CC1)N1CCC(Cc2ccccc2)CC1 | i | ? | 4% | -37% | -17%
O=C(C1CCCCC1)N1CCC(Cc2ccc(CO)cc2)CC1 | . | ? | i | ? | .
Cc1ccc(C2Cn3nnc(C(=O)N4CCC(C(=O)NCc5cccs5)CC4)c3CO2)cc1 (centres undefined) | 35µM* | 5% | -3% | 3% | 3%
